# ± gives the standard deviation.
# Tests used:
# [1] = test system: MILI (PIWIL2) piRISC loaded with L1MC piRNA (26 nt); assay: pre-steady-state target cleavage rate (min^-1); guide: L1MC piRNA 5'p-UAACUAAAUACUAUGCAAGCUGUAGG; higher = faster piRNA-guided slicing of the target
# How it was run: (§1)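 Cleave-'n-Seq used a transcribed, DNA-blocked target RNA library at 0.1 nM and active affinity-purified piRISC with one synthetic guide at 1 nM, with or without 500 nM GTSF1 partner protein, in HEPES–potassium acetate buffer at 33 °C for 0–8 or 0–960 min. Uncleaved targets were sequenced and normalised to depth and to weakly complementary targets, and three trials were pooled with k3 capped at 0.0001 min^-1. The pre-steady-state cleavage rate was estimated by a burst-and-steady-state fit.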
# [2] = test system: EfPiwi piRISC loaded with L1MC piRNA (26 nt); assay: pre-steady-state target cleavage rate (min^-1); auxiliary factor: 500 nM Ephydatia muelleri Gtsf1; guide: L1MC piRNA 5'p-UAACUAAAUACUAUGCAAGCUGUAGG; MIWI and MILI are mouse PIWI proteins and EfPiwi is from a freshwater sponge; tags in brackets are library labels; higher = faster piRNA-guided slicing of the target
# How it was run: as §1
# [3] = auxiliary factor: 500 nM mouse GTSF1
# [4] = auxiliary factor: none (no GTSF1)
Sequence,"pre-steady-state target cleavage rate [1, 3]","pre-steady-state target cleavage rate [1, 4]",pre-steady-state target cleavage rate [2]
UCCUGGAACAGGAAGCAUAGUAUUUAGUUA,0.199 ± 0.016,0.00491 ± 0.0024,0.00471 ± 0.002
UCCUGGAUGUGCUCGCAUAGUAUUUAGUUA,0.155 ± 0.018,0.00981 ± 0.0026,0.00512 ± 0.0021
UCCUCCUUCAGCUUGCAUAGUAUUUAGUUA,0.297 ± 0.019,0.0116 ± 0.0026,0.158 ± 0.041
UCCUGGAUCUCCUUGCAUAGUAUUUAGUUA,0.226 ± 0.014,0.00588 ± 0.0018,0.0227 ± 0.0066
UCCUGCUACAGCUUCGAUAGUAUUUAGUAA,0.199 ± 0.03,0.00274 ± 0.0022,0.00315 ± 0.0026
UCCUGGUACAGCUUGCAAAGUAAUUAGUUA,0.207 ± 0.03,0.00414 ± 0.0027,0.00305 ± 0.0021
UCCUGGUACAGCUUGCAUAGUCUUUAGUUA,0.152 ± 0.025,0.00831 ± 0.003,0.00738 ± 0.0024
UCCUGCUACACCUAGCAUAGUAUUUAGUUA,0.254 ± 0.021,0.00758 ± 0.0022,0.0171 ± 0.0054
UCCUGGAUGACCUUGGAUAGUAUUUAGUUA,0.14 ± 0.013,0.00594 ± 0.0024,0.00325 ± 0.0032
UCCUGCUAGAGGUUGCAUAGUAUUUAGUUA,0.2 ± 0.011,0.0085 ± 0.0026,0.00977 ± 0.0027
UCCUGGAACAGCUUGCAAUGUAUUUAGUUA,0.0726 ± 0.0083,0.00437 ± 0.002,0.00454 ± 0.0035
UCCUGGUACAGCUACCAUAGUAUUUAGUUA,0.305 ± 0.044,0.00616 ± 0.0022,0.00432 ± 0.0019
UCCUGGAUGAGCAUGCAUAGUAUUUAGUUA,0.199 ± 0.016,0.00939 ± 0.0029,0.0207 ± 0.0065
UCCUGGAUCAGCUUGCAUAGUAUUUCGUUA,0.147 ± 0.034,0.00354 ± 0.0024,0.00263 ± 0.002
UCCUGGUACAGGUUGCAUAGUAUUUAGUAA,0.287 ± 0.04,0.00626 ± 0.0028,0.00428 ± 0.0022
UCCUCCUACAGCUUGCAUAGUAUUUCAGUUA,0.463 ± 0.073,0.0049 ± 0.0029,0.00437 ± 0.0022
UCCUGGAUCUCGUUGCAUAGUAUUUAGUUA,0.198 ± 0.019,0.00544 ± 0.0024,0.0466 ± 0.011
UCCUGGAUGAGCUUGCAUAGUAGUUUAGUUA,0.115 ± 0.022,0.0138 ± 0.0039,0.00964 ± 0.0035
UCCUGCUACAGCUUGCAUAGUAUUUUAGUUA,0.283 ± 0.023,0.0106 ± 0.0025,0.00822 ± 0.0026
UCCUCCUACAGCUUGCAAAGUAUUUAGUAA,0.142 ± 0.016,0.00404 ± 0.0019,0.00609 ± 0.0029
UCCUCCUAGUGCUUGCAUAGUAUUUAGUUA,0.164 ± 0.018,0.00418 ± 0.0018,0.00928 ± 0.0031
UCCUGGUACAGCUUGCAUAGUAUUCUAGUUA,0.353 ± 0.088,0.00551 ± 0.0045,0.0044 ± 0.003
UCCUGGUACACUUGCAUAGUAUUUAGUUA,0.188 ± 0.024,0.00665 ± 0.0026,0.00407 ± 0.0024
UCCUCCUACAGGUUGCAUAGUAUUUUGUUA,0.137 ± 0.021,0.00378 ± 0.0021,0.00418 ± 0.0015
UCCUGGAACAGGCUUGCAUAGUAUUUAGUUA,0.219 ± 0.019,0.0094 ± 0.0029,0.0145 ± 0.0037

# Reference: the supplement of paper PMC10338343
